# Measured values reported in PubChem BioAssay (NCI).
# About 83,000 compounds went through this panel and 20% of them were active in at least one assay; those are over-represented in the sample as a whole.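 48-hour exposure, single concentration, 96-well plates; percent growth endpoint where 0 means no net growth. Active: below 10.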 Unmarked numbers belong to inactive results. The source made the active and inactive calls.
# Columns and labels:
# Experiment in all cases: NCI-60 one-dose screen, 48 h (100 = growth as untreated, 0 = no growth, -100 = all killed)
# Details in all cases: 10 µM unless noted
# SR leukemia = tested on: SR leukemia
# RPMI-8226 leukemia = tested on: RPMI-8226 leukemia
# OVCAR-8 ovarian = tested on: OVCAR-8 ovarian
# OVCAR-5 ovarian = tested on: OVCAR-5 ovarian
# OVCAR-4 ovarian = tested on: OVCAR-4 ovarian
# SK-OV-3 ovarian = tested on: SK-OV-3 ovarian
# IGROV1 ovarian = tested on: IGROV1 ovarian
# OVCAR-3 ovarian = tested on: OVCAR-3 ovarian
# HS 578T breast = tested on: HS 578T breast
# NCI/ADR-RES ovarian = tested on: NCI/ADR-RES ovarian
SMILES,growth (SR leukemia),growth (RPMI-8226 leukemia),growth (OVCAR-8 ovarian),growth (OVCAR-5 ovarian),growth (OVCAR-4 ovarian),growth (SK-OV-3 ovarian),growth (IGROV1 ovarian),growth (OVCAR-3 ovarian),growth (HS 578T breast),growth (NCI/ADR-RES ovarian)
CCN(CC)c1ccc2c(c1)Oc1nc(N)c(C#N)c(N)c1C2Sc1ccc(F)cc1 (stereo not given),-9.13% (active),-25.7% (active),-31.1% (active),-92.5% (active),-29.3% (active),-7.03% (active),-77.9% (active),-69.4% (active),-4.5% (active),-9.25% (active)
O=C(CSc1nc2ccccc2c(=O)n1-c1ccccc1)Nc1ccc(-c2nc3ccc([N+](=O)[O-])cc3[nH]2)cc1,20.9%,67.2%,75.5%,86.1%,88.6%,106%,57.9%,63.6%,77.1%,75.3%
O=C(Nc1nc2ccc([N+](=O)[O-])cc2s1)Nc1ccccc1Br,23.2%,6.15% (active),51.4%,84.4%,12.2%,63.6%,47.3%,25.9%,47.1%,52.1%
Cc1ccc(NC(=O)CNc2cc(C(N)=O)cc(F)c2C)c(Cl)c1,95.2%,90.6%,99.9%,87.9%,75.2%,104%,70.6%,111%,92.8%,105%
Nc1ncc(-c2ccc3ncnc(N4CCc5cc(F)c(F)cc54)c3c2)cn1,23.9%,4.99% (active),33.3%,38.1%,43.9%,9.09% (active),-6.07% (active),26.3%,-15.4% (active),35.8%
CCN(CC)CCn1c2ccc(O)cc2c2sc3cc(OC)ccc3c(=O)c21,-13.4% (active),-13.1% (active),19.3%,44.7%,28.2%,74.7%,19.2%,41.8%,63.6%,20.8%
CC(=O)O[C@@H]1C(=O)N(c2cnccn2)[C@H]1c1ccccc1[N+](=O)[O-],11.5%,13.3%,-20.5% (active),26.8%,66.6%,32.6%,13.6%,2.08% (active),13.8%,26.7%
Nc1ccccc1NC(=O)c1ccc(NC(=O)C/C=C/c2cccnc2)cn1,28.2%,-12% (active),21.5%,26%,32.9%,29.4%,16.7%,22.7%,24.6%,19%
CCCCCc1ccc(S(=O)(=O)Nc2cc(-c3csc(NC(=O)CN4CCN(C)CC4)n3)ccc2N2CCN(C)CC2)cc1,-40.7% (active),-28.5% (active),19.5%,18.4%,-44.3% (active),18.2%,7.21% (active),-34.7% (active),-24.3% (active),19.1%
COC(=O)C[Se]C(=O)Cc1c(C)n(C(=O)c2ccc(Cl)cc2)c2ccc(OC)cc12,16.4%,90.8%,41.4%,15.4%,40.6%,118%,16.8%,44.7%,29.8%,9.78% (active)
O=C(NNc1nc2cc(F)c(F)cc2n2cccc12)c1cnccn1,15.3%,30.5%,16.6%,41.2%,20.3%,30.5%,19.5%,35.6%,75.5%,2.66% (active)
O=C(NNc1nc2cc(F)ccc2n2c(CN3CC4CNCC4C3)ccc12)c1cnccn1 (stereo not given),12.9%,46.7%,14.3%,43.1%,23.8%,23.4%,24.2%,36.9%,72.5%,84.8%
CN(C)C(=O)c1cc(-c2ccc3ncnc(NCc4ccccc4)c3c2)cnc1N,89.3%,50.5%,97.3%,62.9%,80.7%,110%,34.2%,85.1%,81.8%,104%
N#Cc1cccc(NC(=O)c2cc(-c3ccc(F)cc3F)ccc2O)c1,27.3%,-8.42% (active),10.8%,14.6%,8.85% (active),5.89% (active),13.2%,9.74% (active),3.15% (active),4.64% (active)
Cc1cc2nc(C(Cl)Cl)nc(-c3cccs3)n2n1,48.3%,-23.4% (active),35%,3.63% (active),14.9%,14.7%,43.2%,-30.9% (active),3.9% (active),13.7%
CC(C)(C)n1cc(-c2ccnc(NCCCNS(=O)(=O)c3cccc(F)c3)n2)c(-c2ccc(Cl)c(O)c2)n1,94.1%,76%,118%,109%,101%,105%,103%,109%,101%,101%
COc1cc(-c2ccc3ncnc(NCc4ccccc4)c3c2)cnc1OC,62.1%,34.5%,70.7%,28.9%,65.3%,43.2%,-31.8% (active),43.4%,20%,68.3%
O=C(CN1CCN(c2cc(=O)n(-c3ccccc3)c3ccccc23)CC1)Nc1ccc(F)cc1,76.4%,61.5%,71.2%,101%,22.7%,78.6%,60.1%,71.8%,88.7%,64.3%
CC(=O)c1cc(C(=O)c2ccc(Br)cc2)n2cc(C)cc(C)c12,77.1%,62.9%,98.9%,89.8%,93.4%,94.9%,85.6%,112%,95.9%,86.3%
CCOc1ccccc1NC1=C(Cl)C(=O)c2nc(C)ccc2C1=O,-12.8% (active),-35.1% (active),0.93% (active),40.8%,-92% (active),85.3%,-57.5% (active),-98.9% (active),1.05% (active),-9.58% (active)
O=c1[nH]c2ccccc2cc1CSc1ccccc1Nc1nccc(-c2ccc(Cl)cc2)n1,99.2%,94.5%,96.9%,110%,86.2%,112%,89.6%,101%,88.6%,95.1%
C#CCOC(=O)[C@@H]1CCCN1CC#C,95.5%,71%,90.4%,103%,91.9%,97.6%,67.3%,87.3%,74.8%,85.7%
COc1cc(/C=C2\C(=O)Nc3cc(Cl)ccc32)ccc1OCc1ccc(F)cc1,97.5%,113%,98.7%,98.6%,83.2%,97.2%,72.7%,102%,91.7%,101%
Cc1ccc(NC(=O)c2ccc(CN3CCOCC3)c(C(F)(F)F)c2)cc1Oc1ccc(-c2[nH]nc3ncnc(N)c23)cc1,55.5%,44.6%,70.9%,72%,72.7%,71.6%,74.2%,93.2%,62.8%,87.9%
C#Cc1nc(C(C)=O)cs1,99.6%,92.5%,105%,107%,105%,93%,101%,112%,104%,103%
CC1(C)CC[C@]2(C(=O)N3CCOCC3)CC[C@]3(C)C(=CC[C@@H]4[C@@]5(C)C/C(=C/c6ccco6)C(=O)C(C)(C)[C@@H]5CC[C@]43C)[C@@H]2C1,44.6%,55.6%,91.3%,96.8%,60.9%,109%,86.7%,86.9%,83.5%,96.6%
CC(C)(C)c1ccc(C(=O)Nc2sc3c(c2C(N)=O)CCC(O)C3)cc1 (stereo not given),25.8%,16.3%,43.4%,66.5%,68.5%,70.1%,44.9%,55.3%,82.9%,49.9%
